Source: PubChem
S2 tox: viability counter-screen for ATXN expression inhibitors. Potency, µM (series often up to 56.7 µM), most hits filed as cytotoxic. 400,000 compounds, 0.49% hits. S2 cells (HEK-293 line with an ATXN2-luciferase reporter) viability, CellTiter-Fluor protease fluorescence, 24 h; note: nearly all actives have a fitted effect of over 40% in size
ATXN2 expr inh: inhibitors of ATXN2 expression | 360,000 compounds, 0.72% hits | HEK-293 ATXN2-luciferase reporter, luminescence, 24 h | Potency, µM (top dose mostly 57 µM), for the others: at the highest dose activity change, negative = inhibition, usual class: inhibitors; note: % is set by controls: 0 for no effect and ±100 for the full control effect; nearly all actives have a fitted effect of over 55% in size
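ATXN2-luciferase reporter cells (luciferase flanked by upstream and downstream ATXN2 gene portions) were treated 24 h at 37 °C with compounds at up to 57 uM. SteadyGlo luminescence gave expression; GF-AFC fluorescence gave viability.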
HT1080 IDH1KD tx: toxicity to HT-1080 IDH1 knockdown cells (counter line) | HT-1080 IDH1 knockdown viability, ATP luminescence, 48 h | Potency, µM (doses to about 46.1 µM), for the others: top-dose activity, negative = toxicity, usual class: cytotoxic | 360,000 compounds, 2% hits | AID 686971;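 note: 0% = DMSO wells and -100% = cell-free medium wells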
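Assay cells: HT-1080 with IDH1 knockdown, 750 per well, RPMI/5% FBS. Exposure: 48 h at 37 °C following 2 h pre-incubation. Read: CellTiter-Glo luminescence; fitted concentration-response, curve class assigned.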
KB-3-1 cytotox: kills parental KB-3-1 adenocarcinoma cells; KB-3-1 viability, CellTiter-Glo ATP luminescence, 72 h; Potency, µM (series often up to 46.1 µM), most hits filed as cytotoxic; 400,000 compounds, 1.4% hits; AID 1347075; note: % is set by controls: 0 for no effect and ±100 for the full control effect; nearly all actives have a fitted effect of over 60% in size
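Luminescent ATP read-out (CellTiter-Glo) measures survival of drug-naive KB-3-1 cells after 72 h compound exposure at 37 °C. Titration series was screened from lowest to highest concentration, with DMSO vehicle plates as background controls.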
KB-V1 cytotox: KB-V1 MDR subline cytotoxicity; Potency, µM (doses to about 46.1 µM), hits mostly cytotoxic; 400,000 compounds, 3.4% hits; KB-V1 MDR cells viability, CellTiter-Glo, 72 h; AID 1347076; note: % is set by controls: 0 for no effect and ±100 for the full control effect; nearly all actives have a fitted effect of over 60% in size
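Luminescent ATP read-out (CellTiter-Glo, 10 min) measures survival of drug-selected KB-V1 MDR cells after 72 h, 37 degrees C compound exposure. Medium: phenol-red-free DMEM, 10% FBS. Values from fitted concentration-response curves.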
HT1080NT lethal: kills 2HG-producing HT-1080-NT fibrosarcoma cells; Potency, µM (highest dose often 46.1 µM), inactives show top-dose activity, negative = less viability, hits mostly cytotoxic; HT-1080-NT fibrosarcoma viability, CellTiter-Glo ATP luminescence, 48 h; 360,000 compounds, 1.6% hits;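 note: NT is the 2HG producing partner of a matched IDH1 knockdown line; 0% = DMSO-treated cells and -100% = media-only wells without cells; nearly all actives have a fitted effect of over 55% in size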
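Luminescent CellTiter-Glo readout after 48 hours of compound exposure at 37 degrees C defined viability of HT-1080-NT cells. Activity was normalized to DMSO wells and cell-free media wells; concentration-response curves were fitted and assigned curve classes.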
* hit, by the source's call; i = inactive; ? = inconclusive; nt = no result shown; ! = not confirmed by another sample. The list is not random: actives were taken first. Their share in the collection is about 6.2%. Calls come from the whole dose curve; as a rule, active = well fitted curve in the direction sought with a large enough effect; inconclusive = small, poorly fitted or top-dose-only effect, or another doubt; inactive = no such curve, though single readings can be large; an effect the other way counts as inactive or inconclusive. Potency is the fitted concentration of half-maximal effect.

SMILES	S2 tox	ATXN2 expr inh	HT1080 IDH1KD tx	KB-3-1 cytotox	KB-V1 cytotox	HT1080NT lethal
CCOC(=O)N1CCN(c2ncnc3c2[nH]c2ccc(F)cc23)CC1	?	?	?	?	?	-1%
Cc1ccc(C(C)C)c(OCCCN(C)Cc2ccccc2)c1	i	-35%	?	i	12µM*	-22%
Cc1cnc(SCC2CCCO2)nc1C1CCCN(Cc2cc3c(cc2Cl)OCO3)C1 (stereo unspecified)	i	nt	nt	nt	nt	nt
C=CC1=C(C(=O)O)N2C(=O)[C@@H](NC(=O)/C(=N/OCC(=O)O)c3csc(N)n3)[C@H]2SC1 (stereo in doubt)	i	nt	nt	nt	nt	nt
COC(=O)/C(=C\Nc1ccc(Cl)cc1Cl)NC(=O)c1ccc(OC)cc1	?	-14%	1.6µM*	5.8µM*	4.1µM*	3.3µM*
O=C(O)CSC1CC(=O)N(c2ccc(Cl)c(Cl)c2)C1=O (stereo unspecified)	i	-2%	17%	i	i	13%
C=CCn1c(CCNC(=O)c2cccs2)nnc1SCC(=O)c1ccc(Br)cc1	?	1%	?	i	21µM*	-20%
COc1cc(-c2cnc3c(NC=O)cc(-c4cccnc4)cn23)cc(OC)c1OC	i	-16%	?	10µM*	13µM*	?
N=c1n(CCN2CCCCC2)c2ccccc2n1CC(O)c1cccc(Br)c1 (stereo unspecified)	?	?	?	?	?	23µM*
CC1CCCCN1CCCNC(=O)c1ccc2c(c1)NC(=O)CN2C (stereo unspecified)	i	nt	-3%	i	i	-8%
COc1ccc(CNC(=O)C2=C(C)C(=O)OC23CCN(C(C)=O)CC3)cc1	nt	nt	nt	i	i	nt
COc1cccc(NC(=O)CN(C)C(=O)CC2Sc3ccccc3NC2=O)c1 (stereo unspecified)	i	6%	-11%	i	23µM*	3%
Cc1cc(C)c(S(=O)(=O)/N=C2\C=C(NS(=O)(=O)c3ccccc3)C(=O)c3ccccc32)c(C)c1	?	-5%	-7%	i	i	-6%
CN(CC(=O)NC1CCN(Cc2ccccc2)CC1)S(=O)(=O)c1ccc(Br)s1	i	-22%	2%	23µM*	?	-1%
O=C(O)c1ccc(NC2=C/C(=N/S(=O)(=O)c3ccccc3)c3ccccc3C2=O)cc1	nt	35µM*	5.8µM*	18µM*	?	4.1µM*
Cc1ccc(N(CC(=O)NCCc2ccccc2C)S(=O)(=O)N(C)C)cc1	i	2%	nt	i	i	nt
CCS(=O)(=O)Nc1cc(C(=O)N2CCCN(C=O)CC2)c2c(c1)nc(-c1ccccc1)n2C	i	nt	nt	nt	nt	nt
CCc1cccc(NC(=O)c2ccc3c(c2)c(C)c(C)n3Cc2ccc(F)cc2)c1	nt	nt	nt	i	i	nt
Cc1ccccc1OCCN1CCC(Cc2ccccc2)CC1	?	nt	-2%	i	i	-7%
CC(=O)Nc1ccc(S(=O)(=O)NCCOc2ccc(Cl)cc2C)cc1	i	-20%	-15%	8.2µM*	i	-26%
Cc1ccc(NC(=S)NNC(C)(C)C)cc1	i	10%	18µM*	i	i	?
CCN(CC)CC(=O)Nc1ccc2c(c1)Nc1ccccc1CC2	?	-3%	?	?	?	11µM*
COc1ccc(Cl)cc1NC(=O)CN(C)C(=O)c1cc2c(s1)CCCC2	i	-22%	-20%	?	13µM*	-8%
COc1cccc(N2CCN(C(=O)CN3CCSc4ccc(S(=O)(=O)N(C)C)cc43)CC2)c1	i	4%	nt	i	?	nt
COc1ccc(O)c(CN2CCC3(CCC(CNC(=O)c4ccccc4)O3)CC2)c1 (stereo unspecified)	i	nt	nt	nt	nt	nt
SMILES	S2 tox	ATXN2 expr inh	HT1080 IDH1KD tx	KB-3-1 cytotox	KB-V1 cytotox	HT1080NT lethal
CC(NC(=O)CN(c1cccc(C(F)(F)F)c1)S(=O)(=O)c1ccc(Cl)c([N+](=O)[O-])c1)c1ccccc1 (stereo unspecified)	?	?	18µM*	?	?	23µM*
Oc1cc(NCCc2cccnc2)cc2cccnc12	?	40µM*	nt	?	?	nt
O=C(O)c1ccccc1NCCc1ccccc1	i	44%	nt	nt	nt	nt
CN1C(=O)Nc2cccc3cccc1c23	i	5%	-8%	1µM*	0.46µM*	-17%
NC(=NCCc1ccccc1)NS(=O)(=O)c1ccc2ccccc2c1	i	-2%	15%	i	i	9%
CCCCCCN1C[C@@H](n2cc(C3CC3)nn2)[C@H](O)C[C@@H]1c1ccc(C)cc1	20µM*	?	?	i	i	-28%
CCCN1C(=O)C(Cc2nc3ccccc3c(=O)n2-c2cccc(C)c2)c2ccccc21 (stereo unspecified)	?	-24%	nt	i	i	nt
O=C(NNC(=S)Nc1cccc(C(F)(F)F)c1)c1ccccc1Cl	i	?	?	?	?	18µM*
CCc1ccc(CNC(=O)c2nn(-c3ccc(OC)c(Cl)c3)c(=O)c3c2c2ccccc2n3C)cc1	i	11%	nt	i	i	nt
CCOc1cc(/C=N/NC(=O)c2nn(C)cc2Br)ccc1OCc1ccccc1	i	-6%	10%	i	16µM*	-1%
CC(/C=N/NC(=O)c1cc(-c2ccc(C)s2)[nH]n1)=C\c1ccccc1	?	-21%	7.3µM*	21µM*	?	5.2µM*
CCn1c(C(=O)N2CCCC(C(=O)O)C2)cc2sccc21 (stereo unspecified)	i	3%	-4%	i	i	-5%
